Results on 26 molecules are retold here after PubChem BioAssay (Tox21).

Test [1] is described as follows: qHTS assay for small molecules that induce genotoxicity in human embryonic kidney cells expressing luciferase-tagged ATAD5 (AID 651632). Also: nearly all actives have a fitted effect of over 15% in size. The gist of the method:
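DMSO vehicle served as the control. HEK293T reporter cells, 16 hr at 37C, then 30 min Amplite at room temperature; ATAD5 induction is measured as luciferase activity.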

Test [2] in a line: qHTS assay for small molecule agonists of the p53 signaling pathway - cell viability (AID 651633; calls by dose curve; also: nearly all actives have a fitted effect of over 30% in size; also: potency is read from the fitted curve at half-maximal effect). The procedure, abridged: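 Viability counter-read: CellTiter-Glo luminescence (30 min, room temperature) in the same p53RE-bla plates. These plates had been exposed to compounds for 16 h at 37 C.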
On the technique in general: In qHTS, concentration-response curves come from the screen itself.

A short description of test [3]: qHTS assay for small molecule disruptors of the mitochondrial membrane potential - cell viability (AID 720634; calls by dose curve; also: nearly all actives have a fitted effect of over 20% in size; also: potency is read from the fitted curve at half-maximal effect). The procedure, abridged: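 Viability of HepG2 cells is scored from ATP content by luminescence; cells are exposed to compound for 1 hr at 37 C and 5% CO2, then dosed with m-MPI dye before the CellTiter-Glo reagent.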
Test [4] is described as follows: qHTS assay to test for compound auto fluorescence at 590 nm (red) in HepG2 cells (AID 720674). The procedure, abridged: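 Red autofluorescence (Ex/Em 540/590 nm, Rose Bengal sodium equivalents) was measured in HepG2 cells, 2,000 per well in MEM plus 10% FBS, plated overnight at 37 C. Readings were taken 1 hr after adding 23 nL compound or DMSO, at 37 C and 5% CO2.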

Test [5] in a line: qHTS assay to test for compound auto fluorescence at 535 nm (green) in HepG2 cells (AID 720675).
Test [6] can be described thus: qHTS assay to test for compound auto fluorescence at 460 nm (blue) in HEK293 cells (AID 720678). The gist of the method:
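Measured: blue fluorescence (Ex 405/Em 460 nm) of compound-treated HEK293 cells, incubated overnight at 37C with 5% CO2 and scaled to triamterene equivalents.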

Test [7] can be described thus: qHTS assay to test for compound auto fluorescence at 590 nm (red) in HEK293 cells (AID 720679). The gist of the method: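 Using HEK293 cells at 2,000 per well, the screen added 23 nL of each compound after cell attachment and incubated overnight (37C, 5% CO2). The plate reader then captured red-label fluorescence, Ex/Em 540/590nm.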
Test [8] can be described thus: qHTS assay for small molecules that induce genotoxicity in human embryonic kidney cells expressing luciferase-tagged ATAD5 - cell viability (AID 651634; calls by dose curve; also: nearly all actives have a fitted effect of over 25% in size). The gist of the method: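 Here HEK293T cells with the ATAD5 luciferase reporter are incubated with test compounds for 15.5 hr, and cytotoxicity is then gauged by measuring protease activity in live cells using fluorescence.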

Test [9] in a line: qHTS assay for small molecule disruptors of the mitochondrial membrane potential (AID 720635). Also: potency is read from the fitted curve at half-maximal effect. The procedure, abridged:
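Mitochondrial membrane potential tracked with Mito-MPS dye, red aggregates (ex 540/em 590 nm) against green monomers (ex 490/em 535 nm). Compound treatment 1 hr at 37C, dye 30 min in HepG2.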

Values joined by “and” are separate entries in the source; they are usually repeats but may differ in a detail not shown here. Equal entries are not always repeated. A number with no mark means an inactive call. Inconclusive results are not listed. Active and inactive are the calls of the source. Unless noted, calls follow the shape of the dose curve; as a rule, active = well fitted curve in the direction sought with a large enough effect in the repeat runs; inconclusive = weak or mixed curves; inactive = no such curve, though single readings can be large; an effect the other way counts as inactive or inconclusive.
% is scaled to controls: 0 for no effect and ±100 for the full control effect.

With `Clc1cc(Cl)c(-c2cc(Cl)c(Cl)cc2Cl)cc1Cl`, the Potency entry in test [1], in test [2], in test [3], in test [5] and in [6] was “inactive” each time. The molecule was classed as inactive in [4] and in test [7].

Consider `C[C@]12C/C(=C/O)C(=O)C[C@@H]1CC[C@@H]1[C@@H]2CC[C@@]2(C)[C@H]1CC[C@]2(C)O`, for which the Potency entry in test [1], in test [3], in test [5] and in [6] was “inactive” in each case. Moreover, the Potency in test [2] is 49 µM (active). Moreover, the result in [4] and in [7] was inactive.

Turning to `c1ccc(Nc2ccc(Nc3ccccc3)cc2)cc1`, the Potency result in test [1], in test [8], in test [5] and in test [6] was “inactive” each time. The Potency is 24.2 µM (active) in [3] and 8.6 µM (active) in test [9]. The result in test [4] and in [7] was inactive.

Take `CC(C)=CC1C(C(=O)OC(C#N)c2cccc(Oc3ccccc3)c2)C1(C)C` (stereo not given): the Potency entry in test [1], in test [8], in test [3], in [5] and in [6] was “inactive” each time. The call in [4] and in test [7] was inactive.

Turning to `CCC[CH2][Sn]([CH2]CCC)([CH2]CCC)[CH2]CCC`, the Potency result in test [1] and in [6] was “inactive” in each case. Further, the Potency in [2] is 43.3 µM (active); in test [9], 4.86 µM (active). Moreover, the molecule was called inactive in test [4] and in [7].

As for `O=C(Nc1ccc(F)cc1F)c1cccnc1Oc1cccc(C(F)(F)F)c1`, the Potency entry in [1], in test [8], in test [3], in test [5] and in test [6] was “inactive” each time. Further, the Potency in [9] is 23.8 µM (active). Also, the call in test [7] was inactive.

In the case of `C#CCC1=C(C)C(OC(=O)C2C(C=C(C)C)C2(C)C)CC1=O` (stereo not given), the Potency entry in test [1], in [8], in [5] and in test [6] was “inactive” throughout. In addition, the Potency in test [9] is 60.7 µM (active). Moreover, the molecule was classed as inactive in test [4] and in [7].

`O=c1[nH]c(Cl)c(Cl)cc1Cl`: the Potency result in [1], in test [8], in test [3] and in [6] was “inactive” each time. Moreover, the Potency in test [9] is 54.5 µM (active). Moreover, the molecule was called inactive in test [4] and in test [7].

For the molecule `CO/N=C(/C1=NOCCO1)c1ccccc1Oc1ncnc(Oc2ccccc2Cl)c1F`, the Potency result in test [1], in test [8], in [5] and in [6] was “inactive” in each case. In addition, in test [9], the Potency was 54.4 µM (active). For the same molecule, the call in test [4] and in [7] was inactive.

For the molecule `COc1ccc(Cc2nccc3cc(OC)c(OC)cc23)cc1OC`, the Potency result in [1], in [2] and in [3] was “inactive” each time. Further, in [5], the fluorescence, % of fluorescein control is 0.0156% [at 18.6 µM]. For the same molecule, in test [6], the fluorescence, % of triamterene is -0.311% [at 18.6 µM]. The fluorescence, % of fluorescent control in [7] is -0.0717% [at 18.6 µM].

Take `Oc1cc(Cl)cc(Cl)c1`: the Potency entry in test [1], in [8], in [5] and in test [6] was “inactive” throughout. The Potency in test [9] is 9.79 µM (active). Further, the result in test [4] and in test [7] was inactive.

Regarding `CN(C)CCc1c[nH]c2ccccc12`, the Potency entry in [1], in test [8], in [3], in [9], in test [5] and in test [6] was “inactive” in each case. In addition, the call in [4] and in [7] was inactive.

Consider `CCC(C)c1cccc(C(C)CC)c1O` (stereo not given), for which the Potency entry in test [1], in test [8], in [3] and in test [6] was “inactive” in each case. Besides, the Potency in [9] was 13.7 µM (active). Moreover, the call in test [4] and in test [7] was inactive.

As for `CCNc1nc(NC(C)C(C)C)nc(SC)n1` (stereo not given), the Potency result in [1], in test [8], in [3], in test [5] and in test [6] was “inactive” throughout. Moreover, the Potency in test [9] is 7.7 µM (active). For the same molecule, the call in test [4] and in test [7] was inactive.

Regarding `ClC1=C(Cl)[C@]2(Cl)[C@H]3[C@H]([C@@H]4C=C[C@H]3C4)[C@@]1(Cl)C2(Cl)Cl`, the Potency result in test [1], in [8], in test [3], in [5] and in [6] was “inactive” in each case. Moreover, the Potency in [9] is 30.6 µM (active) and 17.2 µM (active). Further, the call in test [4] and in test [7] was inactive.

As to `COC(=O)c1cc(Oc2ccc(Cl)cc2Cl)ccc1[N+](=O)[O-]`, the Potency result in test [1], in [8], in test [5] and in test [6] was “inactive” in each case. Further, the molecule was classed as inactive in [4] and in test [7].

`ClC1(Cl)C2(Cl)C3(Cl)C4(Cl)C(Cl)(Cl)C5(Cl)C3(Cl)C1(Cl)C5(Cl)C24Cl` (stereo not given): the Potency entry in [1], in [8], in [3], in test [5] and in test [6] was “inactive” each time. For the same molecule, the outcome in test [4] and in test [7] was inactive.

Turning to `Oc1ccc([C@H]2CNCc3c2ccc(O)c3O)cc1O`, the Potency entry in test [1], in test [2], in test [3], in test [9], in test [5] and in test [6] was “inactive” each time. Besides, the result in test [7] was inactive.

Regarding `CN(C)c1ccc(N)cc1`, the Potency result in test [2], in [8], in [3], in test [5] and in [6] was “inactive” each time. Besides, in test [9], the Potency was 8.42 µM (active). Moreover, the call in test [4] and in test [7] was inactive.

For `CCCCn1cc[n+](C)c1` (tested in a mixture with another compound), the Potency entry in [8], in [3], in [9], in test [5] and in test [6] was “inactive” throughout. For the same molecule, the call in test [4] and in test [7] was inactive.

As for `CC(=O)O.CC(=O)O.CC(=O)O.CC(=O)O.CC(=O)O.CC(=O)O.CC(=O)O.O.O.[Cr].[Cr].[Cr]`, the Potency result in [2], in [5] and in test [6] was “inactive” in each case. Besides, the outcome in [4] and in [7] was inactive.

Regarding `FC(F)C(F)(F)OCC(Cn1cncn1)c1ccc(Cl)cc1Cl` (stereo not given), the Potency result in test [1] and in test [6] was “inactive” throughout. Besides, in test [9], the Potency was 48.3 µM (active). Also, the molecule was classed as inactive in [4] and in test [7].

In the case of `CC1CCCC1`, the Potency entry in test [2] and in [3] was “inactive” in each case.

Consider `Oc1ccc2[nH]cc(CCCCN3CC=C(c4ccccc4)CC3)c2c1`, for which the Potency entry in test [3], in test [5] and in [6] was “inactive” in each case. In addition, the outcome in [7] was inactive.

For the molecule `O=C(N[C@@H]1N=C(c2ccccc2F)c2cccc3c2N(CC3)C1=O)c1cc2ccccc2[nH]1`, the Potency result in test [3], in test [5] and in test [6] was “inactive” each time. Further, the Potency in test [9] was 8.41 µM (active). Besides, the molecule was called inactive in [4] and in test [7].

On to `CC(=O)[O-].CC(=O)[O-].O.O.[Zn+2]`, for which the Potency entry in [2], in test [8], in test [5] and in test [6] was “inactive” throughout. The outcome in test [4] and in test [7] was inactive.
